These results are taken from PubChem BioAssay.

Structures are written as SMILES. Values joined by “and” are separate entries in the source; they are usually repeats but may differ in a detail not shown here. Equal entries are not always repeated. For some assays here: Potency and affinity values are given separately. Active and inactive are the calls of the source.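 The calls were made as follows, unless noted: active = compound raises insulin release from rat beta cells at 5 mM glucose, no numeric limit stated; inactive = the rest.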

A short description of test [1]: Wnt pathway potentiators raising nuclear beta-catenin – imaging, WNT3A-conditioned medium, mouse C2C12, NPC library, primary screen (AID 1117326; in the data active = nuclear beta-catenin stimulation mostly above about 4.2%, no sharp cut-off; inactive = mostly below about 10%). The following applies: stronger effect = higher value.
A short description of test [2]: stimulators of insulin release from INS-1E, primary screen, cell-based, 5 mM glucose, NPC library (AID 1117329). The following applies: rat INS-1E insulin secretion, at 10 µM, stronger effect = higher value.
Test [3] in a line: growth inhibition of GSK3B-pretreated HCT116 cells – cell-based, CellTiter-Glo, 0.2 to 20 µM (AID 1117336;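 active = compounds lowering colon cancer cell viability after pretreatment blocking the GSK3B kinase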). The following applies: HCT116 viability after GSK3B inhibitor, at 20 µM, stronger effect = higher value. For orientation: Cellular ATP, detected with luciferase, serves as a proxy for viable cell number.
Test [4] can be described thus: inhibition of endothelial tube formation, primary screen, imaging, VEGF stimulated, CD31 staining, tube area, NPC library (AID 1117340;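 active = compound that reduces growth-factor-driven endothelial tube area in a mixed cell culture, no cutoff stated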). The following applies: VEGF-stimulated ADSC/ECFC co-culture, at 10 µM, stronger effect = higher value.
Test [5] can be described thus: GLP1 release stimulators, primary, NCI-H716, NPC library (AID 1117341;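 active = compound raises GLP1 secretion from the human gut endocrine cells, with no numeric limit stated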). The following applies: NCI-H716 cells, at 10 µM, stronger effect = higher value.
The nature of test [6]: HCT116 colon cancer cell growth inhibition, primary screen, CellTiter-Glo luminescence, NPC library (AID 1117342;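 active = compounds that lower survival of HCT116 colon cancer cells in the luminescence readout, no numeric limit stated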). The following applies: at 20 µM (top of the series).
Test [7] is described as follows: reduced SW480 viability measured with CellTiter-Glo, NPC library, primary (AID 1117343;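 active = compounds that lower viability of the colon cancer cells in the luminescence readout, with no numeric limit stated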). The following applies: CellTiter-Glo luminescence; at 20 µM (top of the series).
Test [8] can be described thus: NPC library primary testing for decreased DLD-1 cell viability via CellTiter-Glo (AID 1117346;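 active = compounds that lower survival of DLD-1 colon cancer cells in the luminescence readout, no cutoff given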). The following applies: DLD-1 viability, CellTiter-Glo luminescence; at 20 µM (top of the series).
The nature of test [9]: blockers of polyQ-driven CASP3 activation – cell-based (AID 1583). The following applies: polyglutamine-induced caspase-3 activation, cell assay; stronger effect = higher value;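 tested at 10 µM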.
A short description of test [10]: yeast 75Q aggregation reduction – 75Q-TubU reporter (AID 1593). The following applies: Yeast 75Q polyglutamine aggregation reporter.
A short description of test [11]: restoration of touch response, mutant HTT neurons – whole organism, C. elegans mechanosensory neurons, N-terminal huntingtin (AID 1599). The following applies: C. elegans polyQ-huntingtin mechanosensory neurons, stronger effect = higher value.
Test [12] is described as follows: blockers of cytochrome c efflux from mitochondria – biochemical, purified mitochondria (AID 1603).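 Also: mouse liver mitochondria challenged with calcium chloride; signal normalized to the plate average as 100%.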 The following applies: stronger effect = lower value.
A short description of test [13]: polyglutamine aggregate formation blockers (AID 1604). The following applies: polyglutamine-induced protein aggregation inhibition assay; stronger effect = higher value; tested at 2.5 µM.
The target in test [14] is 6-phosphogluconate dehydrogenase, decarboxylating (Homo sapiens) (UniProt P52209). Nature of the test: inhibition of human phosphogluconate dehydrogenase – biochemical, recombinant enzyme, NADPH absorbance, primary screen (AID 1159550;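 active = at least 20% inhibition of 6-phosphogluconate dehydrogenase activity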). The following applies: recombinant 6PGD, NADPH absorbance 341 nm; at 10 µM; stronger effect = higher value.
Sequence of 6-phosphogluconate dehydrogenase, decarboxylating (Homo sapiens) (P52209 whole entry, looked up): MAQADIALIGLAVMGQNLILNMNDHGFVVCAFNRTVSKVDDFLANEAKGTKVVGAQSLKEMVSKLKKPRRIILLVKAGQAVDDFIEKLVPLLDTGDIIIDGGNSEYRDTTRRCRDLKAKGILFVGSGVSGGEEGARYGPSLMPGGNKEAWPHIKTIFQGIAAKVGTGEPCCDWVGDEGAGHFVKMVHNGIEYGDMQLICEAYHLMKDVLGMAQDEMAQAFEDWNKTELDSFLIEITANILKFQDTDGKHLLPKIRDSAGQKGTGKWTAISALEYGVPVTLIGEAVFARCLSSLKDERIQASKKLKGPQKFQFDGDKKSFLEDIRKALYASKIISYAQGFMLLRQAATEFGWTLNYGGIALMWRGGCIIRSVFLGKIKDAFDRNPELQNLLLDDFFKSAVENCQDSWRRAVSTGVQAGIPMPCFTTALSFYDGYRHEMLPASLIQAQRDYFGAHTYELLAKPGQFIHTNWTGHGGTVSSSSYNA
A short description of test [15]: EMT-state selective cytotoxicity in co-culture – imaging, PC-3E GFP, TEM4-18 mCherry, primary screen (AID 1345086;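 active = compounds killing one labelled cell type while sparing the other, by normalised counts and ratio limits, not self-fluorescent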;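 as to all read-outs here: cells exposed to compound for 72 h before imaging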;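 as to red/green cell ratio (normalised): normalised mesenchymal count divided by normalised epithelial count so high means epithelial killing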). The following applies: PC-3E GFP / TEM4-18 mCherry co-culture, imaging cell counts, at 1 µM; for red/green cell ratio (normalised): actives lie on both sides, counts scaled to control wells, 1 = unselective.
Test [16] can be described thus: MELAS cybrid and Rieske KO viability enhancers – cell-based, MELAS cybrids, Rieske KO mouse fibroblasts, CellTiter-Glo, primary screen (AID 1508586;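 active = mean z-score across replicates of 1.96 or higher in either the MELAS or the Rieske mutant cell line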;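 also: z relative to plate mean and SD of compound and empty wells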). The following applies: low glucose.
Test [17] addresses NAD(+) hydrolase SARM1 (Homo sapiens) (UniProt Q6SZW1). Nature of the test: blocking NAD cleavage by SARM1 SAM-TIR – cell lysate, NAD-Glo luminescence (AID 1508614;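 active = compound whose remaining NAD level is above about 45 nM, limit read from the data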;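 also: higher remaining NAD means stronger inhibition of SARM1 NADase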). The following applies: SAM-TIR HEK293T lysate NADase, at 1 µM, stronger effect = higher value.
Test [18] has as its target Mitogen-activated protein kinase 7 (Homo sapiens) (UniProt Q13164). The experiment in a line: Gal4-ERK5 driven luciferase induction – cell-based, HTS, primary screen (AID 1508626;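 active = luciferase signal above three times the same-plate solvent-only control wells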;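 also: luciferase driven by Gal4-ERK5 fusion binding five Gal4 sites before minimal TATA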). The following applies: HeLa Gal4-ERK5 transactivation, 18 h, at 5 µM, stronger effect = higher value.
The mark [19] stands for this setting: measured here: epithelial PC-3E GFP cell survival.
The mark [20] stands for this setting: measured here: mesenchymal TEM4-18 mCherry cell survival.
Where [21] appears, read: MELAS cybrid survival, CellTiter-Glo 48 h, stronger effect = higher value.
Where [22] appears, read: Rieske KO mouse fibroblast survival, CellTiter-Glo 72 h.

Sequence of NAD(+) hydrolase SARM1 (Homo sapiens) (Q6SZW1 whole entry, looked up, the tested form may be a part): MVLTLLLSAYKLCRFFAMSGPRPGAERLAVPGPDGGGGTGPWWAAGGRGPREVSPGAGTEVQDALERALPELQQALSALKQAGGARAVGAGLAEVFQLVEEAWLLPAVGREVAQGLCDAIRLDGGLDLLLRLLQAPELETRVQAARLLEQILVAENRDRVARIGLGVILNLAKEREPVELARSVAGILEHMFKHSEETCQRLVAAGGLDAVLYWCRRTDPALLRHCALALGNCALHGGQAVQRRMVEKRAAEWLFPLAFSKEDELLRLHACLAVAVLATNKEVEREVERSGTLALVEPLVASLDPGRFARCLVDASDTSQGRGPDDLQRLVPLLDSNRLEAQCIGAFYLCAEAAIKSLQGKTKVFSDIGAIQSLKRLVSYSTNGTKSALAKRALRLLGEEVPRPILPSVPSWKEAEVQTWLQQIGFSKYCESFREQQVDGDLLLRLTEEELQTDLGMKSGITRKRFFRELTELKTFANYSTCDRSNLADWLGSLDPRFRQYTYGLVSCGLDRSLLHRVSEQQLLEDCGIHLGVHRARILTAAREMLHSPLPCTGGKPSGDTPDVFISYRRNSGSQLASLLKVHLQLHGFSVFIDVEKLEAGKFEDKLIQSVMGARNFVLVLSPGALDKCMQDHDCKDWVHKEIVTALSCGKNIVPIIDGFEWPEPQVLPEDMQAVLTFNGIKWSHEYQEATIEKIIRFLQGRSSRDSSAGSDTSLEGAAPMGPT
Sequence of Mitogen-activated protein kinase 7 (Homo sapiens) (Q13164 whole entry, looked up, the tested form may be a part): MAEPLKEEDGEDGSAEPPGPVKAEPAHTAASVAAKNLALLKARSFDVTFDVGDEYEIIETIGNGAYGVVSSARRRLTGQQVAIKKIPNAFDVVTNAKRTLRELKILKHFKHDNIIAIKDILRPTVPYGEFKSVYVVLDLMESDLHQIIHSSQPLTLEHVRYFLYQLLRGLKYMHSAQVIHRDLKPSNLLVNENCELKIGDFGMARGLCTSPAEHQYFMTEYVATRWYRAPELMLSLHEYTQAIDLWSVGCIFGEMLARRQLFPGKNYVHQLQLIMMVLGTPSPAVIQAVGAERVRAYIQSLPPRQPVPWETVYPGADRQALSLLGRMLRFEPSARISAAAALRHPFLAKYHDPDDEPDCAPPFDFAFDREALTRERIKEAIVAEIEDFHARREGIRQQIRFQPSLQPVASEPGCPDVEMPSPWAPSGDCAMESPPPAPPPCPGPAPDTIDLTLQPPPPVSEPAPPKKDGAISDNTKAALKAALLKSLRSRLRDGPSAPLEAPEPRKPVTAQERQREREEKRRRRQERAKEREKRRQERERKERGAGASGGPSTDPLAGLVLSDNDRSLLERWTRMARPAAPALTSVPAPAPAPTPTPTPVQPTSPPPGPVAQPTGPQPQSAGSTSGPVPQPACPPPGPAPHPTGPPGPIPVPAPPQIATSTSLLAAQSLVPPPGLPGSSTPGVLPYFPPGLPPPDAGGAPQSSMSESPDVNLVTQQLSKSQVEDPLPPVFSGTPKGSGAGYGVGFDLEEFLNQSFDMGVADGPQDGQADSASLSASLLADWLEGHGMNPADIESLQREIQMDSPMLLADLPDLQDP

On to `CC(CC1c2ccccc2CCc2ccccc21)CN(C)C` (stereo unspecified), for which the nuclear beta-catenin stimulation in test [1] (at 10 µM) was -1% (inactive); in [1] (stimulation, at 2 µM), 0.4%. Also, in test [2], the insulin secretion stimulation was 29.8% (active). Besides, in [3], the viability decrease is 34.8% (inactive). For the same compound, the tube area decrease in test [4] is 9.8% (inactive). In test [5], the GLP1 secretion stimulation was -1.9% (inactive). For the same compound, the inhibition of viability in [6] was 44.4% (active). Besides, the viability decrease (inhibition) in [7] was 84.4% (active); in [8], 87.7% (active).
For the compound `O=P(O)(O)OCC(O)CO` (stereo unspecified), the nuclear beta-catenin stimulation in [1] (at 10 µM) is 0.5% (inactive); in test [1] (stimulation, at 2 µM), 0.5%. For the same compound, in [2], the insulin secretion stimulation is -2.1% (inactive). Also, the viability decrease in test [3] was 4.35% (inactive). Further, the tube area decrease in [4] is -14.2% (inactive). For the same compound, in [5], the GLP1 secretion stimulation was 0.6% (inactive). The inhibition of viability in test [6] is 9.3% (inactive). Also, the viability decrease (inhibition) was 23.1% (inactive) in test [7] and 18.2% (inactive) in [8].
Consider `Cc1ccc(O)c2ncccc12`, for which the nuclear beta-catenin stimulation in test [1] (at 10 µM) was 30.3% (inactive); in test [1] (stimulation, at 2 µM), 2.4%. For the same compound, the insulin secretion stimulation in test [2] is -2% (inactive). Moreover, the viability decrease in [3] was 16.6% (inactive). Also, the tube area decrease in test [4] is 5.7% (inactive). Besides, the GLP1 secretion stimulation in test [5] is 2.8% (inactive). Moreover, in [6], the inhibition of viability was 33% (inactive). Also, the values for the viability decrease (inhibition) in test [7] and in [8] were 27% (inactive) and 4.9% (inactive), respectively.
As usually defined, the inhibition is the change of the read-out against control, counted positive when it falls. As for `NC12CC3CC(CC(C3)C1)C2`, the inhibition is -8.1% in test [9] and -14.3% (inactive) in test [14]. The score in test [10] worked out at 1.77. The rescue above control in test [11] was -3.19. In test [12], the cytochrome c release ratio came to 0.94. In test [13], the inhibition of aggregation came out at 63.2%. In addition, the nuclear beta-catenin stimulation in test [1] (at 10 µM) was 2.1% (inactive); in [1] (stimulation, at 2 µM) it was 1.9%. Also, in [2], the insulin secretion stimulation is 2.4% (inactive). Further, the viability decrease in [3] is 7.6% (inactive). Besides, in test [4], the tube area decrease is 3.9% (inactive). The GLP1 secretion stimulation in test [5] is 6.5% (inactive). Also, in test [6], the inhibition of viability is 30.7% (inactive). In addition, the viability decrease (inhibition) in [7] was 56.6% (active); in test [8], 14.6% (inactive). In addition, the red/green cell ratio (normalised) in test [15] is 1.38 (inactive). Moreover, the values for the normalised cell number in test [15] (setting [19]) and in [15] (setting [20]) were 0.95 and 1.32, respectively. Besides, the z-score in [16] (setting [21]) was -0.372 (inactive) and -0.42 (inactive) and -0.564 (inactive); in test [16] (setting [22]) it was -0.543 and 0.116 and -0.0986. Moreover, in test [17], the remaining NAD was 10 nM (inactive). The luciferase signal in test [18] was 44 AU (inactive).
In the case of `CCC1(c2ccccc2)C(=O)NCNC1=O`, the inhibition is 9.61% in test [9] and 14.9% (inactive) in [14]. The compound further came in with a score in test [10] of 1.24. In [11], this compound returned a rescue above control of -6.81. Also, the cytochrome c release ratio in [12] was found to be 1.19. This compound also came in with an inhibition of aggregation in test [13] of 63%. Also, the nuclear beta-catenin stimulation is 0.6% (inactive) in [1] (at 10 µM) and 1.4% in test [1] (stimulation, at 2 µM). For the same compound, the insulin secretion stimulation in test [2] was -2.2% (inactive). For the same compound, the viability decrease in test [3] is -8.45% (inactive). Moreover, in [4], the tube area decrease was 12.9% (inactive). Further, the GLP1 secretion stimulation in [5] is -2% (inactive). In test [6], the inhibition of viability was 1% (inactive). For the same compound, the viability decrease (inhibition) was -8.1% (inactive) in [7] and -8.9% (inactive) in [8]. The red/green cell ratio (normalised) in test [15] is 1.02 (inactive). Moreover, the normalised cell number in [15] (setting [19]) stood at 1.02; in test [15] (setting [20]), 1.05. Besides, the z-score was -0.279 (inactive) and 0.626 (inactive) in [16] (setting [21]); 0.595 and -0.386 in test [16] (setting [22]). Besides, the remaining NAD in test [17] was 10 nM (inactive). The luciferase signal in [18] is 60 AU (inactive).
